Test results published in PubChem BioAssay.

The compounds below were run on XIP peptide (Xip251-270) binding (assay: XIP fragment 251-270 binding compounds – biochemical, small-molecule microarray, fluorescence 635/667 nm, 0.1 µg/mL protein, primary screen (AID 1182)). Conditions: fluorescent protein binding, 635 nm, higher = more signal, called active from +8 up or from −8 down.

Composite z-score, inactive:
CC(C)CCN1CCc2nc(COc3ccccc3)c3c(c2C1)CO[C@@H](C)C3 0.0821
CO[C@H]1COC(=O)[C@H](C)NC(=O)CC=C[C@@H](C)[C@H](OC)COC(=O)[C@@H](OCc2ccccc2)C=C[C@@H]1C -0.296
O=C1CCCC=C1C(CCc1ccccc1)OC(=O)c1ccc(Br)cc1 (stereo not drawn) 0.622
CC(CCN1CCc2nc(-c3ccccc3)c(-c3ccccc3)cc2C1)=NOC[C@@H](O)[C@H]1O[C@@H]2OC(C)(C)O[C@@H]2[C@H]1O 0.176
O=C1[C@H]2[C@H]3[C@H](O)[C@H](O)CC(=NOCc4ccccc4)[C@@H]3CC[C@H]2C(=O)N1Cc1ccc2c(c1)OCO2 0.135
COc1cccc([C@H]2Oc3ccc(OC)cc3C(=NO[C@@H](C)c3cn([C@H](CO)Cc4ccccc4)nn3)[C@@H]2O)c1 0.213
COC(=O)[C@H](C)NC(=O)CCC1CC(OC(=O)NCc2ccc3c(c2)OCO3)CC2(CCCC(COC(=O)NCC3CCCCC3)O2)O1 (stereo partly drawn) 0.655
CC(C)(C)N1C(=O)[C@H]2[C@H]3[C@H](O)[C@H](O)CC(=NOCc4ccccc4)[C@H]3CC[C@H]2C1=O 0.082
CC(CCN1CCCCc2nc(C)c(C)cc21)=NOC[C@@H](C)[C@H](OCc1ccccc1)C(C)C -0.494
Cc1cc2c(nc1C)CCCCN2CC(C)ON=C[C@@H](C)[C@H](OCc1ccccc1)C(C)C (stereo partly drawn) -0.398
CCc1cc2c(nc1CC)CCN(CCC(C)=NO[C@H](C)c1cn([C@@H]3COC[C@H]3O)nn1)C2 -0.171
C#CCCCON=C1C[C@@H](O)[C@@H](O)[C@@H]2[C@@H]3C(=O)N(c4ccc(F)cc4F)C(=O)[C@@H]3CC[C@@H]12 0.76
C[C@@H]1C=CCC(=O)OC[C@H]2O[C@@H](C=C[C@@H]2O)[C@H](C)C=CCC(=O)OC1 1
CC(CCN1CCCc2nc(C)c(C)cc21)=NOC(C)CN1CCCCc2nc(C)c(C)cc21 (stereo not drawn) -0.053
CC(CCN1CCCCc2nc(C)c(C)cc21)=NO[C@@H](C)c1cn([C@H](CO)Cc2ccccc2)nn1 0.305
CC(C)=CCCC(C)=CCON=C1C[C@@H](O)[C@@H](O)[C@@H]2[C@@H]3C(=O)N(C(C)(C)C)C(=O)[C@@H]3CC[C@H]12 -0.007
CCN1C(=O)[C@@H]2[C@H]3C(=CC[C@@H]2C1=O)C1(OCCCO1)[C@H]1O[C@H]1[C@H]3O 0.645
O=C1C[C@@H](O)[C@@H](O)[C@@H]2[C@@H]3C(=O)N(C[C@@H]4CCCO4)C(=O)[C@@H]3CC[C@@H]12 0.74
CCOC(=O)NN=C1C[C@@H](O)[C@@H](O)[C@@H]2[C@@H]3C(=O)N([C@@H](C)c4ccccc4)C(=O)[C@@H]3CC[C@H]12 0.0004
CCCNC(=O)OC[C@H]1O[C@H](c2ccccc2)C=C[C@@H]1Oc1ccc(OC)cc1 -0.174
C[C@H]1CC[C@H]2C(=O)O[C@H](COc3ccc(C(C)(C)C)cc3)CN2[C@@H]1c1ccc(Br)cc1 1.71
CCOC(=O)[C@H](Cc1ccccc1)NC(=O)CCC1CC(OC(=O)NCc2cccc3ccccc23)CC2(CCCC(COC(=O)NCCC(C)C)O2)O1 (stereo partly drawn) 0.646
COC(=O)[C@@H]1CC[C@H](C)[C@@H](c2ccc(C)cc2)N1C(=O)c1ccc(C=NOC[C@@H](C)[C@H](OCc2ccccc2)C(C)C)cc1 0.0611
C=CC[C@@H]1C=C[C@H](ON=C(C)CCC(=O)OC[C@H]2O[C@H](C#Cc3ccccc3)C=C[C@@H]2Oc2ccc(C)cc2)[C@@H](CO)O1 1.18
CCOC(=O)[C@H](CC(C)C)NC(=O)CCC1CC(OC(=O)NCc2cccc3ccccc23)CC2(CCCC(COC(=O)NCc3ccncc3)O2)O1 (stereo partly drawn) 1.56
COc1ccc(O[C@H]2C=C[C@@H](c3ccccc3)O[C@@H]2COC(=O)CCC(C)=NOC(C)CN2CCCc3nc(C)c(C)cc32)cc1 (stereo partly drawn) 0.53
COC(=O)CC=C[C@@H](C)[C@@H]1C=C[C@H](O)[C@@H](CO)O1 0.0118
COC(=O)C1=C(C)N(Cc2ccccc2)[C@]23O[C@](C(=O)OC)(C(=O)N2[C@@H]1c1ccccc1)C(C(=O)OC)=C3C(=O)OC 1.49
